Measurements as given in PubChem BioAssay (EPA / NIEHS).
“And” between values parts separate entries of the source, which are not always exact repeats. Equal entries are not always repeated. Some compounds were tested as several samples or in several runs, with calls that do not always agree. The source made the active and inactive calls. How the source made its calls: active means hit-call score of the fitted dose curve at least 0.9, where 1 is the maximum; inactive means score below 0.9.

Experiment: BSK_IMphg_SRB.Mphg: Macrophage Viability Assessment in the BioMAP Diversity Plus: IMphg Assay (AID 2284295)
Details: primary human endothelial cells with macrophages
Protocol: BSK_IMphg is a cell-based, multiplexed-readout assay that uses venular endothelial cells and macrophages, a human vascular primary cell, with measurements taken at 24 hours after chemical dosing in a microplate: 96-well plate.BSK_IMphg_SRB.Mphg is an assay component measured in the BSK_IMphg assay. It measures […] related to cell death using Sulforhodamine staining technology.Data from the assay component BSK_IMphg_SRB.Mphg was analyzed at the endpoint, BSK_IMphg_SRB.Mphg, in the positive analysis fitting direction relative to DMSO as the negative control and baseline of activity. Using a type of viability reporter, gain or loss-of-signal activity can be used to understand protein changes. To generalize the intended target to other relatable targets, this assay endpoint is annotated to the 'cell morphology' intended target family, where the subfamily is 'cell conformation'.
The levels of cell surface (or secreted, indicated by the prefix "s") biomarker endpoints were measured by ELISA. Overt cytotoxicity to cells in confluent adherent cultures (all systems other than the BT system) was assessed by measuring total protein levels using sulforhodamine B (SRB) staining in parallel cultures at the time of biomarker measurements, indicated as SRB endpoints. For proliferation assays for adherent cell types, individual cell types are cultured at sub-confluence and relative cell numbers quantified by SRB staining at time points optimized for each system (48 h: 3C and CASM3C systems; 72 h: BT and HDF3CGF systems; 96 h: SAg system). SRB was performed by staining cells with 0.1% SRB after fixation with 10% TCA and reading wells at 560 nm.Viability and proliferation of PBMC (T cells) was quantified by Alamar Blue reduction for the SAg and BT systems. For PBMC viability (referred to as PBMC Cytotoxicity within the assay endpoint names), cells were plated (75,000/well in a 96-well plate) and then chemical samples added for 1 h before addition of activators, SEB and TSST-1 (20 ng/mL final concentration each). Cells were incubated for 90 h. Then, Alamar Blue (20 uL/well) (Invitrogen, Cat DAL1100) was added for 6 h, and the plates were read with a fluorescence microplate reader at 546/580 nm (excitation/emission). For PBMC proliferation, cells were plated and activated as above but incubated for only 16 h prior to addition of Alamar Blue. Plates were read after 6 h.

SMILES | outcome | AC50
COC(=O)C(F)(F)C(F)(F)OC(F)(C(F)(F)F)C(F)(F)OC(F)=C(F)F (stereo unspecified) | inactive | –
O=C(O)C(F)(F)OC(F)(F)C(F)(F)OC(F)(F)F | inactive | 11.3 µM (active)
O=C(O)C(F)(F)OC(F)(F)C(F)(F)OC(F)(F)C(=O)O | inactive | –
OCC(F)(F)OC(F)(F)C(F)(F)OC(F)(F)C(F)(F)OC(F)(F)CO | inactive | –
NC(=O)C(F)(F)C(F)(F)F | inactive | –
O=C(O)C(F)(OC(F)(F)C(F)(F)C(F)(F)F)C(F)(F)F (stereo unspecified) | inactive | 30 µM (active)
O=C(O)C=CC(F)(C(F)(F)F)C(F)(F)F | inactive | –
OCC(F)(F)OC(F)(F)C(F)(F)OC(F)(F)C(F)(F)OC(F)(F)F | – | 21 µM (active) and 15.3 µM (active)
OCC(F)(F)OC(F)(F)C(F)(F)OC(F)(F)CO | inactive | –
CC(O)C(F)(F)C(F)(F)F (stereo unspecified) | inactive | –
O=S(=O)(F)C(F)(F)C(F)(F)C(F)(F)C(F)(F)C(F)(F)C(F)(F)C(F)(F)C(F)(F)F | inactive | –
C=CC(=O)OCC(F)(F)C(F)F | inactive | –
O=C(O)C(F)(F)C(F)(F)C(=O)O | inactive | –
FC(F)(F)C(F)(C(F)(F)F)C(F)(F)C(F)(F)CC1CO1 (stereo unspecified) | inactive | –
